“And” between values parts separate entries of the source, which are not always exact repeats. Equal entries are not always repeated. Results filed as inconclusive are left out. Some compounds were tested as several samples or in several runs, with calls that do not always agree. The source made the active and inactive calls. Unless noted, the call rests on the fitted dose curve; in most records, active means well fitted curve in the direction sought with a large enough effect in the repeat runs; inconclusive means weak or mixed curves; inactive means no such curve, though single readings can be large; an effect the other way counts as inactive or inconclusive.
Columns and labels:
[1] = biological target: Thyrotropin receptor (Homo sapiens) (UniProt P16473); assay: qHTS assay to identify small molecule agonists of the thyroid stimulating hormone receptor (TSHR) signaling pathway (AID 1224843; calls by dose curve; further: nearly all actives have a fitted effect of over 45% in size; further: potency means the concentration at half of the fitted maximal effect)
In short: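 Agonist activity read as cAMP rise via d2/cryptate HTRF competition, 1 h room-temperature detection, in HEK293 cells expressing TSHR. Fifteen-point titrations, each run in triplicate, with a 30 min room-temperature incubation beforehand.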

[2] = qHTS assay to identify small molecule agonists of the hypoxia (HIF-1) signaling pathway - cell viability counter screen (AID 1224844; calls by dose curve; further: nearly all actives have a fitted effect of over 50% in size)
In short: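 In this counter screen, HRE-bla ME-180 cell viability after 17 hrs of compound exposure at 37C was read by CellTiter-Glo luminescence, multiplexed with the beta-lactamase reporter measurement.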

[3] = qHTS assay to identify small molecule agonists of H2AX (AID 1224845; active means well fitted activation curve with a large enough effect in the signal ratio in the repeat runs, not every such curve was filed as active; the % refers to the signal ratio)
In short: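 Phospho-H2AX Ser139 measured by HTRF (ex 320 nm; em 665 and 620 nm) after 24 hr antibody incubation. Compounds, 15 concentrations, 0.76% DMSO, were applied to CHO-K1 cells for 3hr at 37C before lysis.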

[4] = qHTS assay to identify small molecule agonists of H2AX - cell viability counter screen (AID 1224847; calls by dose curve; further: top concentration of the series differs between compounds; nearly all actives have a fitted effect of over 30% in size)
In short: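 Compounds tested at 15 concentrations were incubated 3 hr at 37C with wild-type CHO-K1 cells; cellular ATP-based luminescence (CellTiter-Glo) indicated viability.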

[5] = qHTS RealTime-Glo MT Cell Viability Assay in HepG2 cells - 24 hour (AID 1224867); further: nearly all actives have a fitted effect of over 50% in size
In short: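 Cells + NanoLuc/prosubstrate dispensed (600 cells/well) → 5 h at 37 C/5% CO2 → compounds in DMSO transferred → 40 h incubation at 37 C, luminescence read at 0, 8, 16, 24, 32, 40 h.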

[6] = qHTS RealTime-Glo MT Cell Viability Assay in HEK293 cells - 32 hour (AID 1224868); further: nearly all actives have a fitted effect of over 50% in size; further: potency means the concentration at half of the fitted maximal effect
In short: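 Tox21 10K qHTS, HEK293, 600 cells/well, RealTime-Glo reagent co-dispensed with cells; 5 h preincubation, compound by pintool, 37 C, luminescence at 0–40 h.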

[7] = A CellTox Green Cytotoxicity Assay to monitor cytotoxicity in HEK293 cells - 0 hour (AID 1224869); further: nearly all actives have a fitted effect of over 50% in size
In short: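 Real-time, in one plate: 600 HEK293 cells/well with dead-cell DNA dye, pinned compound after 5 h, 37 C incubation over 40 h; viable cells give no appreciable fluorescence.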

[8] = qHTS assay to identify small molecule agonists of the hypoxia (HIF-1) signaling pathway (AID 1224846; active means well fitted activation curve with a large enough effect in the signal ratio in the repeat runs, not every such curve was filed as active; the % refers to the signal ratio)
In short: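 ME-180 HRE-bla reporter cells; compounds in DMSO, 17 h at 37C; read-out beta-lactamase via CCF4-AM FRET.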

[9] = qHTS assay to identify small molecule antagonists of the estrogen related receptor (ERR) signaling pathway from Tox21 library (AID 1224848); further: nearly all actives have a fitted effect of over 50% in size
In short: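 Luciferase luminescence (ONE-Glo, 30 min room temperature) was the read-out. Cells of the NTP-supplied ERR line, 2,000 per well, were given 6 h at 37 C before compound addition in DMSO and 18 h exposure at 37 C.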

[10] = qHTS assay to identify small molecule agonists of the estrogen related receptor (ERR) signaling pathway from Tox21 library (AID 1224849; calls by dose curve; further: nearly all actives have a fitted effect of over 15% in size); conditions: ERR reporter cell line, ONE-Glo luciferase, 18 h; at 92.4 µM (top of the series) unless noted
In short: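 Luciferase activity in ERR pathway reporter cells served as the agonist readout; exposure lasted 18 h at 37 C, with ONE-Glo detection after 30 min at room temperature.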
On the % scale 0 is the no-effect control and ±100 the full control effect.

Chain of Thyrotropin receptor (Homo sapiens) (P16473 whole entry, looked up): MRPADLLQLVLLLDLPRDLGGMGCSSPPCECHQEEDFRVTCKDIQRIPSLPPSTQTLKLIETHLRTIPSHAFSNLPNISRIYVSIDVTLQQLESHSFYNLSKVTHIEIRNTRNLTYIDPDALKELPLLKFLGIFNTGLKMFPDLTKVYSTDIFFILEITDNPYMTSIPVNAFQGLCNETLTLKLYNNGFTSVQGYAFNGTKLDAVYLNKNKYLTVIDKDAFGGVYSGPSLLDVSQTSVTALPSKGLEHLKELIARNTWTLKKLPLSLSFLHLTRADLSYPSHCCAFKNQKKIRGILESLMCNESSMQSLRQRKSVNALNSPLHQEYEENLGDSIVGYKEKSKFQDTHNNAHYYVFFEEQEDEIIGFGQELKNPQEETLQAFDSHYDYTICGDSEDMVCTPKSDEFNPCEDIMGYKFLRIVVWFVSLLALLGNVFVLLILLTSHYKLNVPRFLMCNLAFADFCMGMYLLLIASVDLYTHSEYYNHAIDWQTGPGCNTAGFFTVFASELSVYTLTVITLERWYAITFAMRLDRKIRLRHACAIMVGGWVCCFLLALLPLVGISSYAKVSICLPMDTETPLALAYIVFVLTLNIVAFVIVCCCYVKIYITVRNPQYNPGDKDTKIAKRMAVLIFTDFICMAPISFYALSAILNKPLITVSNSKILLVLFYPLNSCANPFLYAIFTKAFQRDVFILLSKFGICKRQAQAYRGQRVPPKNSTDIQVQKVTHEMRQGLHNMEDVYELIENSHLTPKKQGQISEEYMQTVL

Nc1cc(=O)[nH]c(N)n1
inactive: Potency [1] | Potency [2] | outcome [3] | Potency [4] | Potency [5] | Potency [6] | Potency [7]

CCCN(CCC)CCc1cccc2c1CC(=O)N2
inactive: Potency [1] | Potency [2] | outcome [3] | Potency [4] | Potency [7]

CC(C)NCC(O)c1ccc(NS(C)(=O)=O)cc1 (stereo unspecified)
inactive: Potency [1] | Potency [2] | outcome [3] | Potency [4] | Potency [5] | Potency [6] | Potency [7]

N=C(N)c1ccccc1
inactive: Potency [1] | Potency [2] | outcome [3] | Potency [4] | Potency [5] | Potency [6] | Potency [7]

N=c1nc(N2CCCCC2)cc(N)n1O
inactive: Potency [1] | Potency [2] | outcome [3] | Potency [4] | Potency [5] | Potency [6] | Potency [7]

CC(C)(O)C#CC(C)(C)O
inactive: Potency [1] | Potency [2] | outcome [8] | Potency [9] | activity change, positive = activation [10] 4.8% | Potency [5] | Potency [6] | Potency [7]

Cn1c(N)c(N=O)c(=O)n(C)c1=O
inactive: Potency [1] | Potency [2] | outcome [8] | Potency [4] | Potency [9] | Potency [6] | Potency [7]

COc1ccc(CCN(C)CCCC(C#N)(c2cc(OC)c(OC)c(OC)c2)C(C)C)cc1OC (stereo unspecified)
active: Potency [1] 2110 nM
inactive: Potency [2] | outcome [3] | Potency [4] | Potency [5] | Potency [7]

CC[N+](C)(C)c1cccc(O)c1
inactive: Potency [1] | Potency [2] | outcome [3] | Potency [4] | Potency [5] | Potency [6] | Potency [7]

CCN1CCC[C@H]1CNC(=O)c1cc(S(N)(=O)=O)ccc1OC
inactive: Potency [1] | Potency [2] | outcome [3] | Potency [4] | Potency [5] | Potency [6] | Potency [7]

CCOC(=O)c1ccc(C)cc1
inactive: Potency [2] | outcome [3] | outcome [8] | Potency [4] | Potency [9] | activity change, positive = activation [10] 4.47% | Potency [5] | Potency [6] | Potency [7]

COC(=O)c1c(Cl)c(Cl)c(C(=O)OC)c(Cl)c1Cl
inactive: Potency [2] | outcome [8] | Potency [9] | Potency [7]
4.6% (inactive) and 15.8% (active): activity change, positive = activation [10]

O=C(O)CNC(=O)c1ccc([N+](=O)[O-])cc1
inactive: Potency [2] | outcome [3] | outcome [8] | Potency [9] | activity change, positive = activation [10] 4.79% | Potency [7]

CC(C)(C)c1ccc(O)c(O)c1
active: Potency [6] 20.2 µM and 13.8 µM
inactive: Potency [2] | Potency [4] | Potency [7]

CC(=O)Nc1c(I)cc(I)c(C(=O)O)c1I
inactive: Potency [2] | outcome [3] | outcome [8] | Potency [4] | Potency [9] | Potency [5] | Potency [7]

CCS(=O)(=O)c1ccc(OC)c(C(=O)OC)c1
inactive: Potency [2] | outcome [3] | outcome [8] | Potency [4] | Potency [9] | Potency [6] | Potency [7]

C[N+](C)(C)CCCCCC[N+](C)(C)C
inactive: Potency [2] | outcome [3] | Potency [4] | Potency [5] | Potency [6] | Potency [7]

COCCCOCCCOC
inactive: Potency [1] | outcome [3] | outcome [8] | Potency [4] | Potency [9] | Potency [6] | Potency [7]

O=C1OC(=O)C2CCCCC12 (stereo unspecified)
inactive: Potency [2] | outcome [3] | outcome [8] | Potency [4] | Potency [9] | activity change, positive = activation [10] -1.02% | Potency [5] | Potency [6] | Potency [7]

CCOC(=O)CCC(C)=O
inactive: Potency [2] | outcome [3] | outcome [8] | Potency [4] | Potency [9] | Potency [5] | Potency [6] | Potency [7]

FC(F)OC(Cl)C(F)(F)F (stereo unspecified)
inactive: Potency [2] | outcome [3] | outcome [8] | Potency [4] | Potency [9] | Potency [6] | Potency [7]

CCCCCCOC(=O)CCCCC(=O)OCCCCCC
inactive: Potency [2] | outcome [3] | outcome [8] | Potency [9] | activity change, positive = activation [10] 5.81% | Potency [5] | Potency [7]

COC(=O)c1ccc(C)cc1C1=NC(C)(C(C)C)C(=O)N1 (stereo unspecified)
inactive: Potency [2] | outcome [3] | outcome [8] | Potency [9] | activity change, positive = activation [10] 4.81% | Potency [5] | Potency [6] | Potency [7]

CCSC(=O)N(CC(C)C)CC(C)C
inactive: Potency [2] | outcome [3] | outcome [8] | Potency [4] | Potency [9] | Potency [5] | Potency [7]

O=c1cc(-c2ccccc2)oc2ccccc12
active: Potency [6] 15.5 µM and 6.88 µM
inactive: Potency [2] | outcome [8] | Potency [5] | Potency [7]

CC(C[N+](C)(C)C)OC(N)=O (stereo unspecified)
inactive: Potency [2] | outcome [3] | Potency [4] | Potency [9] | Potency [5] | Potency [6] | Potency [7]

CO[Si](CCCOCC1CO1)(OC)OC (stereo unspecified)
inactive: Potency [2] | outcome [3] | outcome [8] | Potency [5] | Potency [6] | Potency [7]

O=Cc1cccc([N+](=O)[O-])c1
inactive: Potency [2] | outcome [3] | outcome [8] | Potency [4] | Potency [9] | Potency [5] | Potency [6] | Potency [7]

COc1ccc2c(c1)CCCC2=O
inactive: Potency [2] | outcome [3] | outcome [8] | Potency [4] | Potency [9] | Potency [5] | Potency [6] | Potency [7]

Cc1c(O)cccc1O
inactive: Potency [2] | outcome [3] | outcome [8] | Potency [9] | activity change, positive = activation [10] 2.02% | Potency [5] | Potency [6] | Potency [7]

O=C1CCCC(=O)C1
inactive: Potency [2] | outcome [3] | outcome [8] | Potency [9] | activity change, positive = activation [10] -12.9% | Potency [5] | Potency [6] | Potency [7]

CC(=O)OCC(=O)[C@@]1(O)CC[C@H]2[C@@H]3CCC4=CC(=O)CC[C@]4(C)[C@H]3C(=O)C[C@@]21C
inactive: Potency [2] | outcome [3] | Potency [4] | Potency [5] | Potency [6] | Potency [7]

CN1CCN(c2cc3c(cc2F)c(=O)c(C(=O)O)cn3-c2ccc(F)cc2)CC1
inactive: Potency [2] | outcome [3] | outcome [8] | Potency [4] | Potency [9] | activity change, positive = activation [10] -10.8% [at 42.5 µM] | Potency [5] | Potency [7]

CC(=O)CC(C)(C)C1CCCCC1
inactive: Potency [2] | outcome [3] | outcome [8] | Potency [4] | Potency [9] | activity change, positive = activation [10] 0.591% | Potency [5] | Potency [6] | Potency [7]

O=[N+]([O-])c1ccc(F)cc1F
inactive: Potency [2] | outcome [3] | outcome [8] | Potency [4] | Potency [9] | activity change, positive = activation [10] 3.35% | Potency [5] | Potency [6] | Potency [7]

OC(CCN1CCCCC1)(c1ccccc1)C1CC2C=CC1C2 (stereo unspecified)
inactive: Potency [2] | outcome [3] | outcome [8] | Potency [7]

NC(CSCC(=O)O)C(=O)O (stereo unspecified)
inactive: Potency [2] | outcome [3] | outcome [8] | Potency [4] | Potency [9] | Potency [5] | Potency [6] | Potency [7]

NS(=O)(=O)c1cc2c(cc1Cl)NC(C1CC3C=CC1C3)NS2(=O)=O (stereo unspecified)
inactive: Potency [2] | outcome [3] | Potency [4] | Potency [5] | Potency [6] | Potency [7]

CCCCCOC(=O)CCCCC
inactive: Potency [2] | outcome [3] | outcome [8] | Potency [4] | Potency [9] | Potency [5] | Potency [6] | Potency [7]

CC/C=C\CC/C=C/CO
inactive: Potency [2] | outcome [3] | outcome [8] | Potency [4] | Potency [9] | activity change, positive = activation [10] 5.28% | Potency [5] | Potency [6] | Potency [7]

CCCCOCCOCCOCc1cc2c(cc1CCC)OCO2
inactive: Potency [2] | outcome [3] | outcome [8] | Potency [4] | Potency [5] | Potency [6] | Potency [7]

CN(C(=O)c1c(O)c2ccccc2n(C)c1=O)c1ccccc1
inactive: Potency [2] | outcome [3] | outcome [8] | Potency [4] | Potency [9] | activity change, positive = activation [10] 0.397% [at 42.5 µM] | Potency [5] | Potency [6] | Potency [7]

NC(=O)c1ccc(N)cc1
inactive: Potency [2] | outcome [3] | outcome [8] | Potency [4] | Potency [9] | activity change, positive = activation [10] 8.51% | Potency [5] | Potency [6] | Potency [7]

Cc1nc2c([nH]1)c(=O)n(C)c(=O)n2Cc1ccco1
inactive: Potency [2] | outcome [3] | outcome [8] | Potency [5] | Potency [6] | Potency [7]

N=C(N)c1ccc2cc(OC(=O)c3ccc(N=C(N)N)cc3)ccc2c1
inactive: Potency [2] | outcome [3] | outcome [8] | Potency [4] | Potency [9] | activity change, positive = activation [10] 0.274% [at 42.5 µM] | Potency [6] | Potency [7]

Source: PubChem BioAssay (Tox21)
